From PubChem BioAssay (NCATS)
Values without a mark were called inactive. Results filed as inconclusive are left out. Calls of active or inactive are those of the source. Unless noted, the call rests on the fitted dose curve; in most records, active means well fitted inhibition curve with a large enough effect; inconclusive means small, poorly fitted or top-dose-only effect; inactive means flat fitted curve, though single readings scatter.

Tests used:
[1] = Drug repurposing screens with cells derived from glioblastoma tumor samples (AID 1345199); conditions: GBM patient neurospheres viability, ATP luminescence, 48 h; further: nearly all actives have a fitted effect of over 40% in size; further: potency means the concentration at half of the fitted maximal effect; on activity, negative = cell killing: on the % scale 0 is the no-effect control and ±100 the full control effect
Summary of the method: (§1)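 Four patient lines of CD133+ GBM neurospheres were screened at several concentrations; hits were retested in those lines plus three slower-growing GBM lines, using 48-hour treatment and ATP-based viability.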

astro = control astrocytes; assay: as above; conditions: viability, ATP luminescence, 48 h; series mostly up to 45.9 µM
Summary of the method: as §1

[2] = target: Nuclear receptor subfamily 1 group I member 2 (Rattus norvegicus) (UniProt Q9R1A7); assay: qHTS assay for small molecule activators of the rat pregnane X receptor (rPXR) signaling pathway (AID 651751; call rule not given here; further: 0% is about no effect); conditions: rPXR reporter cells, luciferase (One-Glo), 24 h
[3] = qHTS assay for small molecule activators of the human pregnane X receptor (PXR) signaling pathway (AID 720659; call rule not given here; further: 0% is about no effect); conditions: DPX-2 HepG2 CYP3A4-luciferase, 24 h; series mostly up to 92.3 µM
[4] = at 45.9 µM (top of the series), tumour line B
[5] = at 45.9 µM (top of the series), tumour line D
[6] = at 46 µM (top of the series), tumour line A
[7] = at 46.1 µM (top of the series), tumour line C

Nuclear receptor subfamily 1 group I member 2 (Rattus norvegicus), sequence (Q9R1A7 whole entry, looked up): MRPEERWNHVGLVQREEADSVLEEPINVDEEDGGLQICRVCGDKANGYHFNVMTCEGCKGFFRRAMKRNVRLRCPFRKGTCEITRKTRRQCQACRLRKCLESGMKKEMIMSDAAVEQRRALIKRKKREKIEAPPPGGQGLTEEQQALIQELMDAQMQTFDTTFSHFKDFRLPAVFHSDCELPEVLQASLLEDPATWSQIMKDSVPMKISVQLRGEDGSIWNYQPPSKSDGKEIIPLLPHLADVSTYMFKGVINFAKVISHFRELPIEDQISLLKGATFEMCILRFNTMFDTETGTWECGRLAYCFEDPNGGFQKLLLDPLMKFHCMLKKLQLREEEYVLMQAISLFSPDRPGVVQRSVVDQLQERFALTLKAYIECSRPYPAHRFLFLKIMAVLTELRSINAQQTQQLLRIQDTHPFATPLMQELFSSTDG

| SMILES | activity, negative = cell killing [1, 4] | activity, negative = cell killing [1, 5] | activity, negative = cell killing [1, 6] | activity, negative = cell killing [1, 7] | Potency (astro) | Potency ([1]; tumour line A) | max response [2] | outcome [3] | Potency ([1]; tumour line B) | Potency ([1]; tumour line D) |
| --- | --- | --- | --- | --- | --- | --- | --- | --- | --- | --- |
| CC(=O)Nc1c(I)c(C(=O)O)c(I)c(N(C)C(C)=O)c1I | 6.39% | 5.92% | -22.3% | 7.24% | inactive | – | – | – | – | – |
| C=CC[C@@H]1/C=C(\C)C[C@H](C)C[C@H](OC)[C@H]2O[C@@](O)(C(=O)C(=O)N3CCCC[C@H]3C(=O)O[C@H](/C(C)=C/[C@@H]3CC[C@@H](O)[C@H](OC)C3)[C@H](C)[C@@H](O)CC1=O)[C@H](C)C[C@@H]2OC | -12.2% | -18.8% | – | -16.1% | inactive | 7.94 µM (active) | – | – | – | – |
| CCCCCc1ccc(C)cc1O | -7.13% | 3.04% | -24.1% | -11.1% | inactive | – | – | – | – | – |
| C/C=C/C=C/C(=O)O | 2.26% | -15.1% | -7.83% | -7.57% | inactive | – | – | – | – | – |
| CC(C)(CO)[C@@H](O)C(=O)NCCCC(=O)O | 2.97% | -4.32% | -3.96% | -7.77% | inactive | – | – | – | – | – |
| C=O | -5.16% | -12.4% | -10.6% | 0.841% | inactive | – | – | – | – | – |
| Cc1ccc(S(=O)(=O)NCl)cc1 | -6.22% | 7.3% | -22.9% | -11.3% | inactive | – | -0.198% | inactive | – | – |
| Nc1nc(=O)n([C@@H]2CS[C@H](CO)O2)cc1F | -1.96% | -4.58% | -12.2% | 2.71% | inactive | – | – | – | – | – |
| O=P(O)(O)O | 9.14% | -2.27% | -6.51% | 0.794% | inactive | – | -0.433% | inactive | – | – |
| O=C(OC[C@H]1O[C@@H](OC(=O)c2cc(O)c(O)c(OC(=O)c3cc(O)c(O)c(O)c3)c2)[C@H](OC(=O)c2cc(O)c(O)c(OC(=O)c3cc(O)c(O)c(O)c3)c2)[C@@H](OC(=O)c2cc(O)c(O)c(OC(=O)c3cc(O)c(O)c(O)c3)c2)[C@@H]1OC(=O)c1cc(O)c(O)c(OC(=O)c2cc(O)c(O)c(O)c2)c1)c1cc(O)c(O)c(OC(=O)c2cc(O)c(O)c(O)c2)c1 | – | – | – | -14.4% | 2.82 µM (active) | 15.8 µM (active) | – | – | 22.4 µM (active) | 17.8 µM (active) |
| CC(C)CCCC(C)NC(C)C (stereo unspecified) | -14.7% | -20.7% | -22.7% | -7.93% | inactive | – | – | – | – | – |
| CO | -8.56% | -4.99% | -10.2% | -11.6% | inactive | – | 4.07% | inactive | – | – |
